# Laboratory results as given in PubChem BioAssay (NCI).
# The panel holds about 79,000 compounds, 15% with a hit somewhere; the sample as a whole holds those more often. Values without a mark were called inactive. Activity calls are given as the source filed them. No stated cut-off is given here; in the data, active means growth inhibition above about 70%; inactive means the rest.
# How the values were obtained:
# [1] = NCI Yeast Anticancer Drug Screen. Data for the rad52 strain (AID 147);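 further: 0% = growth of vehicle-treated control cultures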; settings: S. cerevisiae rad52 mutant growth inhibition, active compounds read high
# Procedure, shortened: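 Growth of repair-deficient yeast cells was compared between compound-treated and vehicle-treated cultures to give percent inhibition.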
# [2] = NCI Yeast Anticancer Drug Screen. Data for the wt1 strain (AID 149);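 further: 0% = growth of vehicle-treated wt1 cultures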; settings: S. cerevisiae wt1 strain (SPY 50644) growth inhibition, active compounds read high
# Procedure, shortened: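 Growth inhibition read against vehicle controls after compound exposure of the wt1 yeast strain.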
# [3] = NCI Yeast Anticancer Drug Screen. Data for the rad50EPP+ strain (AID 151);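 further: 0% = growth of vehicle-treated control cultures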; settings: S. cerevisiae rad50 mutant strain, active compounds read high
# Procedure, shortened: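 Measured: growth inhibition of rad50EPP+ yeast. Reference: vehicle-treated controls. Screen uses strains with defined genetic alterations in DNA damage repair or cell cycle control.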
# [4] = NCI Yeast Anticancer Drug Screen. Data for the rad50 strain (AID 155);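 further: 0% = growth of vehicle-only cultures of the same strain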; settings: S. cerevisiae rad50 strain growth inhibition, active compounds read high
# Procedure, shortened: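 Readout: growth inhibition relative to vehicle-treated cultures. Compound exposure was carried out in a genetically defined yeast strain deficient in DNA damage repair.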
# [5] = NCI Yeast Anticancer Drug Screen. Data for the mec2-1 strain (AID 157); settings: S. cerevisiae mec2-1 strain, active compounds read high
# Procedure, shortened: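 Compounds were applied to mec2-1 yeast cells. Their growth was then compared with that of vehicle-treated cultures to give growth inhibition.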
# [6] = NCI Yeast Anticancer Drug Screen. Data for the rad14 strain (AID 159);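 further: 0% = growth of vehicle-treated control cultures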; settings: S. cerevisiae rad14 strain growth inhibition, active compounds read high
# Procedure, shortened: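 Growth inhibition vs vehicle controls; genetically altered yeast strain (DNA damage repair defect) treated with test compounds.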
# [7] = NCI Yeast Anticancer Drug Screen. Data for the sgs1 mgt1 strain (AID 161);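 further: 0% = growth of cultures given vehicle only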; settings: S. cerevisiae sgs1 mgt1 strain, active compounds read high
# Procedure, shortened: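 Compounds are added to genetically altered yeast, and growth is compared with cultures given vehicle alone to give percent inhibition.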
# [8] = NCI Yeast Anticancer Drug Screen. Data for the CLN2oe strain (AID 163);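 further: 0% = growth of vehicle-only control cultures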; settings: S. cerevisiae CLN2oe strain, active compounds read high
# Procedure, shortened: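 Cells of an engineered yeast line with disturbed cell-cycle regulation are treated with compound. Inhibition of growth is then calculated relative to the vehicle-treated reference.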
# [9] = NCI Yeast Anticancer Drug Screen. Data for the cln2 rad14 strain (AID 165);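 further: 0% = growth equal to vehicle treated cultures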; settings: S. cerevisiae cln2 rad14 strain, active compounds read high
# Procedure, shortened: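 Strain: cln2 rad14 yeast, altered in cell cycle control and DNA damage repair. Read-out: growth inhibition vs vehicle.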
# [10] = NCI Yeast Anticancer Drug Screen. Data for the bub3 strain (AID 167); settings: S. cerevisiae bub3 mutant strain, active compounds read high
# Procedure, shortened: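 Readout: yeast growth inhibition, expressed relative to vehicle-only wells. The test organism is a mutant strain from a panel with lesions in DNA repair or checkpoint genes.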
# [11] = NCI Yeast Anticancer Drug Screen. Data for the wt2 strain (AID 169);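 further: 0% = growth of vehicle-treated yeast cultures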; settings: S. cerevisiae wt2 strain growth inhibition, active compounds read high
# Procedure, shortened: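 Growth of compound-treated yeast is measured and expressed as inhibition relative to vehicle-only controls.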
# [12] = NCI Yeast Anticancer Drug Screen. Data for the mlh1 strain (AID 171);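 further: 0% = growth of vehicle-treated control cultures of the same strain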; settings: S. cerevisiae mlh1 strain growth inhibition, active compounds read high
# Procedure, shortened: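 Test agents were incubated with yeast bearing a defined DNA damage repair or cell cycle control alteration; values are growth inhibition normalised to vehicle-treated cultures.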
# [13] = NCI Yeast Anticancer Drug Screen. Data for the sgs1 strain (AID 173);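 further: 0% = growth of vehicle-only control cultures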; settings: S. cerevisiae sgs1 mutant, active compounds read high
# Procedure, shortened: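 Strain with an altered DNA repair or cell cycle pathway exposed to compound. Growth then measured. Value = inhibition versus vehicle control.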
# [14] = NCI Yeast Anticancer Drug Screen. Data for the mlh1 rad18 strain (AID 175); settings: S. cerevisiae mlh1 rad18 strain growth inhibition, active compounds read high
# Procedure, shortened: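 A repair-deficient yeast strain is exposed to test compound, and growth is scored relative to vehicle-treated controls.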
# [15] = NCI Yeast Anticancer Drug Screen. Data for the rad18 strain (AID 177); settings: S. cerevisiae rad18 mutant growth inhibition, active compounds read high
# Procedure, shortened: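 DNA-repair-defective yeast; compound treatment; growth inhibition scored against vehicle.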
# [16] = at 5.0 µM (retest, dose inferred, filed as 0.5)
# [17] = at 50.0 µM (retest, dose inferred, filed as 5.0)
structure (smiles),measurement,setting,value
O=Nn1c2ccccc2c2cc([N+](=O)[O-])ccc21,growth inhibition,[1]; at 1.2 µM,-6%
same,growth inhibition,[1]; at 3.7 µM,11%
same,growth inhibition,[1]; at 11.0 µM,51%
same,growth inhibition,[1]; at 33.0 µM,88% (active)
same,growth inhibition,[1]; at 100.0 µM,95% (active)
same,growth inhibition,[2]; at 1.2 µM,-27%
same,growth inhibition,[2]; at 3.7 µM,-23%
same,growth inhibition,[2]; at 11.0 µM,-14%
same,growth inhibition,[2]; at 33.0 µM,49%
same,growth inhibition,[2]; at 100.0 µM,92% (active)
same,growth inhibition,[3]; at 1.2 µM,8%
same,growth inhibition,[3]; at 3.7 µM,15%
same,growth inhibition,[3]; at 11.0 µM,27%
same,growth inhibition,[3]; at 33.0 µM,66%
same,growth inhibition,[3]; at 100.0 µM,85% (active)
same,growth inhibition,[4]; at 1.2 µM,15%
same,growth inhibition,[4]; at 3.7 µM,24%
same,growth inhibition,[4]; [16],47%
same,growth inhibition,[4]; at 11.0 µM,53%
same,growth inhibition,[4]; at 33.0 µM,89% (active)
same,growth inhibition,[4]; [17],92% (active)
same,growth inhibition,[4]; at 50.0 µM,81.9% (active)
same,growth inhibition,[4]; at 100.0 µM,93% (active)
same,growth inhibition,[5]; at 1.2 µM,-16%
same,growth inhibition,[5]; at 3.7 µM,-1%
same,growth inhibition,[5]; [16],51%
same,growth inhibition,[5]; at 11.0 µM,11%
same,growth inhibition,[5]; at 33.0 µM,59%
same,growth inhibition,[5]; [17],91% (active)
same,growth inhibition,[5]; at 50.0 µM,75.8% (active)
same,growth inhibition,[5]; at 100.0 µM,93% (active)
same,growth inhibition,[6]; at 1.2 µM,-19%
same,growth inhibition,[6]; at 3.7 µM,-5%
same,growth inhibition,[6]; at 11.0 µM,1%
same,growth inhibition,[6]; at 33.0 µM,61%
same,growth inhibition,[6]; at 100.0 µM,93% (active)
same,growth inhibition,[7]; [16],-26%
same,growth inhibition,[7]; [17],27%
same,growth inhibition,[7]; at 50.0 µM,84.5% (active)
same,growth inhibition,[8]; at 1.2 µM,-32%
same,growth inhibition,[8]; at 3.7 µM,-9%
same,growth inhibition,[8]; at 11.0 µM,-9%
same,growth inhibition,[8]; at 33.0 µM,55%
same,growth inhibition,[8]; at 100.0 µM,94% (active)
same,growth inhibition,[9]; [16],35%
same,growth inhibition,[9]; [17],62%
same,growth inhibition,[9]; at 50.0 µM,72.9% (active)
same,growth inhibition,[10]; at 1.2 µM,4%
same,growth inhibition,[10]; at 3.7 µM,19%
same,growth inhibition,[10]; [16],19%
same,growth inhibition,[10]; at 11.0 µM,55%
same,growth inhibition,[10]; at 33.0 µM,88% (active)
same,growth inhibition,[10]; [17],71% (active)
same,growth inhibition,[10]; at 50.0 µM,84.8% (active)
same,growth inhibition,[10]; at 100.0 µM,96% (active)
same,growth inhibition,[11]; at 1.2 µM,-28%
same,growth inhibition,[11]; at 3.7 µM,-22%
same,growth inhibition,[11]; at 11.0 µM,8%
same,growth inhibition,[11]; at 33.0 µM,59%
same,growth inhibition,[11]; at 100.0 µM,91% (active)
same,growth inhibition,[12]; at 1.2 µM,-35%
same,growth inhibition,[12]; at 3.7 µM,-29%
same,growth inhibition,[12]; at 11.0 µM,-3%
same,growth inhibition,[12]; at 33.0 µM,48%
same,growth inhibition,[12]; at 100.0 µM,89% (active)
same,growth inhibition,[13]; at 1.2 µM,-8%
same,growth inhibition,[13]; at 3.7 µM,-14%
same,growth inhibition,[13]; at 11.0 µM,-1%
same,growth inhibition,[13]; at 33.0 µM,65%
same,growth inhibition,[13]; at 100.0 µM,92% (active)
same,growth inhibition,[14]; [16],39%
same,growth inhibition,[14]; [17],97% (active)
same,growth inhibition,[14]; at 50.0 µM,80% (active)
same,growth inhibition,[15]; at 1.2 µM,-10%
same,growth inhibition,[15]; at 3.7 µM,-6%
same,growth inhibition,[15]; at 11.0 µM,37%
same,growth inhibition,[15]; at 33.0 µM,84% (active)
same,growth inhibition,[15]; at 100.0 µM,93% (active)
Cc1onc(-c2ccccc2Cl)c1C1=N/C(=C/c2cc(Cl)cc(Cl)c2O)C(=O)O1,growth inhibition,[1]; at 1.2 µM,-36%
same,growth inhibition,[1]; at 3.7 µM,-39%
same,growth inhibition,[1]; at 11.0 µM,-35%
same,growth inhibition,[1]; at 33.0 µM,-42%
same,growth inhibition,[1]; at 100.0 µM,70% (active)
same,growth inhibition,[2]; at 1.2 µM,-3%
same,growth inhibition,[2]; at 3.7 µM,-26%
same,growth inhibition,[2]; at 11.0 µM,-26%
same,growth inhibition,[2]; at 33.0 µM,-16%
same,growth inhibition,[2]; at 100.0 µM,74% (active)
same,growth inhibition,[3]; at 1.2 µM,-22%
same,growth inhibition,[3]; at 3.7 µM,-28%
same,growth inhibition,[3]; at 11.0 µM,3%
same,growth inhibition,[3]; at 33.0 µM,-5%
same,growth inhibition,[3]; at 100.0 µM,-25%
same,growth inhibition,[4]; at 1.2 µM,-38%
same,growth inhibition,[4]; at 3.7 µM,-32%
same,growth inhibition,[4]; [16],33%
same,growth inhibition,[4]; at 11.0 µM,-35%
same,growth inhibition,[4]; at 33.0 µM,2%
same,growth inhibition,[4]; [17],90% (active)
same,growth inhibition,[4]; at 50.0 µM,79.3% (active)
same,growth inhibition,[4]; at 100.0 µM,69%
same,growth inhibition,[5]; at 1.2 µM,-32%
same,growth inhibition,[5]; at 3.7 µM,-35%
same,growth inhibition,[5]; [16],35%
same,growth inhibition,[5]; at 11.0 µM,-39%
same,growth inhibition,[5]; at 33.0 µM,-4%
same,growth inhibition,[5]; [17],90% (active)
same,growth inhibition,[5]; at 50.0 µM,60%
same,growth inhibition,[5]; at 100.0 µM,61%
same,growth inhibition,[6]; at 1.2 µM,-51%
same,growth inhibition,[6]; at 3.7 µM,-56%
same,growth inhibition,[6]; at 11.0 µM,-58%
same,growth inhibition,[6]; at 33.0 µM,-46%
same,growth inhibition,[6]; at 100.0 µM,59%
same,growth inhibition,[7]; [16],-9%
same,growth inhibition,[7]; [17],42%
same,growth inhibition,[7]; at 50.0 µM,78.6% (active)
same,growth inhibition,[8]; at 1.2 µM,-5%
same,growth inhibition,[8]; at 3.7 µM,-19%
same,growth inhibition,[8]; at 11.0 µM,-5%
same,growth inhibition,[8]; at 33.0 µM,26%
same,growth inhibition,[8]; at 100.0 µM,66%
same,growth inhibition,[9]; [16],72% (active)
same,growth inhibition,[9]; [17],60%
same,growth inhibition,[9]; at 50.0 µM,71.5% (active)
same,growth inhibition,[10]; at 1.2 µM,-55%
same,growth inhibition,[10]; at 3.7 µM,-40%
same,growth inhibition,[10]; [16],47%
same,growth inhibition,[10]; at 11.0 µM,-43%
same,growth inhibition,[10]; at 33.0 µM,-10%
same,growth inhibition,[10]; [17],65%
same,growth inhibition,[10]; at 50.0 µM,77.2% (active)
same,growth inhibition,[10]; at 100.0 µM,68%
same,growth inhibition,[11]; at 1.2 µM,-12%
same,growth inhibition,[11]; at 3.7 µM,-12%
same,growth inhibition,[11]; at 11.0 µM,-18%
same,growth inhibition,[11]; at 33.0 µM,11%
same,growth inhibition,[11]; at 100.0 µM,62%
same,growth inhibition,[12]; at 1.2 µM,-39%
same,growth inhibition,[12]; at 3.7 µM,-42%
same,growth inhibition,[12]; at 11.0 µM,-27%
same,growth inhibition,[12]; at 33.0 µM,3%
same,growth inhibition,[12]; at 100.0 µM,49%
same,growth inhibition,[13]; at 1.2 µM,-19%
same,growth inhibition,[13]; at 3.7 µM,-39%
same,growth inhibition,[13]; at 11.0 µM,-23%
same,growth inhibition,[13]; at 33.0 µM,11%
same,growth inhibition,[13]; at 100.0 µM,69%
same,growth inhibition,[14]; [16],42%
same,growth inhibition,[14]; [17],46%
same,growth inhibition,[14]; at 50.0 µM,75.6% (active)
same,growth inhibition,[15]; at 1.2 µM,-46%
same,growth inhibition,[15]; at 3.7 µM,-50%
same,growth inhibition,[15]; at 11.0 µM,-44%
same,growth inhibition,[15]; at 33.0 µM,-21%
same,growth inhibition,[15]; at 100.0 µM,58%
